# Results from PubChem BioAssay AID504444 (National Center for Advancing Translational Sciences (NCATS), 2011).
# Among all 360,000 compounds or so, about 7,500 (2.1%) were called active. A call without a number means that no potency is given here. Not shown: some 20% with an inconclusive outcome. Calls come from the whole dose curve; as a rule, active = well fitted inhibition curve with a large enough effect; inconclusive = small, poorly fitted or top-dose-only effect, or effect the other way; inactive = flat fitted curve, though single readings scatter. For the sample, actives were picked, then their nearest neighbours and some compounds at random.
# Assay: Nrf2 qHTS screen for inhibitors; note: nearly all actives have a fitted effect of over 60% in size
# Conditions: A549 ARE-Fluc reporter, luciferase luminescence, 18-24 h; series mostly up to 46 µM
# Description: NIH Molecular Libraries Probe Production Network [MLPCN]
# NIH Chemical Genomics Center [NCGC]
# Assay Provider: Shyam Biswal, Johns Hopkins University
# Nrf2 is a transcription factor that maintains cellular redox homoestasis and protects cells from xenobiotics. Nrf2 binds to the antioxidant response element (ARE) to induce gene expression of a broad spectrum of genes that encode for antioxidants. […] Finding a small molecule that act as an inhibitor of Nrf2 function would represent a novel therapeutic target that could lead to improvement in survival of patients undergoing chemo- and/or radio- therapy.
# This is the Nrf2 activity measured in the luminescent read.
# 1. Shibata, T., et al., Genetic Alteration of Keap1 Confers Constitutive Nrf2 Activation and Resistance to Chemotherapy in Gallbladder Cancer. Gastroenterology, 2008.
# 2. Sjoblom, T., et al., The consensus coding sequences of human breast and colorectal cancers. Science, 2006. 314(5797): p. 268-74.
# NCGC Assay Protocol Summary:
# A concentration-response assay was performed with A549 ARE_Fluc cells which are suspended in 5% FBS OPTI-MEM. Five uL were dispensed into 1536-well white TC-treated plate using the Kalypsys dispenser to achieve a density of 5000 cells/well in all columns except column 1. The plate is incubated at 37deg C at 5% CO2 for 2 hours before 23 nL of compounds are added with the Kalypsys pin tool equipped with a 1,536-pin array containing 10-nL slotted pins (FP1S10, 0.457-mm diameter, 50.8 mm long; V&P Scientific). The control compounds Budesonide and Staurosporine are both added at a concentration of 2mM and Budesonide is also added as a 1:10 titration, starting at 200uM, to achieve dose-response. After an 18-24 hour incubation at 37deg C at 5% CO2, 5ul of medium is added to column 1. Afterwards 1ul of 5x of CellTiter-Fluor (Promega) is added to every well. The plate is then incubated at 37deg C at 5% CO2 for 30 minutes before they are read on the ViewLux (Perkin Elmer) for a fluorescent read Ex=405(10)/Em=525(10) for a 3 second exposure, 2x binning, and high gain. Then 3 uL of 3x BugLite is dispensed into all wells and the plate is incubated at ambient room temperature for 15 minutes. Afterwards another ViewLux read is performed using the clear filter to get a luminescent read with the settings of 40 second exposure, 2x binning, and high gain. Cytotoxicity is assessed through the first fluorescent read and then biochemical activity against Nrf2 is measured in the luminescent read.
# Potency is the fitted concentration of half-maximal effect.
row,SMILES,Potency
1,O=C1C2(Cl)C3(Cl)C4(Cl)C(Cl)(Cl)C5(Cl)C3(Cl)C1(Cl)C5(Cl)C24Cl (stereo not given),inactive
2,COc1cc(Cn2c(N)c(C(=O)NCc3ccco3)c3nc4ccccc4nc32)cc(OC)c1OC,inactive
3,c1ccc(C(CN2CCCCC2)c2ccccc2)cc1,inactive
4,O=P1(Oc2ccccc2)CC(O)C(O)C(COCc2ccccc2)O1 (stereo not given),inactive
5,Cn1cc(C(=O)OCC(=O)N2CCCC2)c2ccccc21,inactive
6,O=C1NC(=O)C(CCOc2ccccc2)(CCc2ccccc2)C(=O)N1,inactive
7,CN1CCC(N(C)Cc2cccnc2)CC1,inactive
8,CN(C)CC1Oc2ccccc2OC1(O)c1ccccc1 (stereo not given),14.6 µM (active)
9,CCC(C)(O)C(=O)OC1C(=O)OC2CC3C(C)=CC(=O)C(O)C3(C)C3C4(O)OCC23C1C(C)C4O (stereo not given),0.58 µM (active)
10,CC1C(=O)OC2CCN3CC=C(COC(=O)C(C)(O)C1(C)O)C23 (stereo not given),inactive
11,COc1cccc(CN2CCCC(C(=O)c3ccccc3SC)C2)c1O (stereo not given),inactive
12,COP(=O)(NS(=O)(=O)c1ccccc1)OC,inactive
13,CCOc1ccc(CNC(=O)c2cccc(Nc3nc4ccccc4n4nnnc34)c2)cc1OC,7.31 µM (active)
14,Cc1ccccc1NC(=O)COC(=O)c1cc(C)n(C2CC2)c1C,inactive
15,CC(=O)c1c(O)n(C2CCCCCC2)c(=O)[nH]c1=O,inactive
16,c1ccc(CCN2CCC3(CC2)OCCO3)cc1,inactive
17,CCN1C(=O)NC(=O)C2(CCCC2)C1=O,inactive
18,C[C@]12CCC3C(CC[C@H]4C[C@@H](O)CC[C@]34C)C1CC[C@@H]2O (stereo not given in full),inactive
19,CCOC(=O)CC(SP1(=S)OCC2(CCCCO2)C(C2CCCCO2)O1)C(=O)OCC (stereo not given),inactive
20,CCn1cc2nc(SCc3ccccc3Cl)n(CCc3ccccc3)c(=O)c2n1,18.4 µM (active)
21,COC(=O)[C@@H]1C(OC(=O)c2ccccc2)CC2CCC1N2C (stereo not given in full),inactive
22,c1cc2c(cc1C1OCC3C(c4ccc5c(c4)OCO5)OCC13)OCO2 (stereo not given),inactive
23,O=C(Nc1cccc(OC(=O)N2CCCCC2)c1)N1CCOCC1,16.4 µM (active)

row,SMILES,Potency
1,CC(=O)C1(O)CCC2C3CCC4=C(Cl)C(=O)CCC4(C)C3CCC21C (stereo not given),inactive
2,CC/C(=N\NC(=O)c1ccccc1O)c1c(O)n(Cc2ccccc2)c(=O)[nH]c1=O,inactive
3,C[C@]12CCCCC1=CC(=O)C1C2CC[C@@]2(C)C1C[C@@H](F)[C@@H]2O (stereo not given in full),inactive
4,Oc1ccc2c3c1OC1[C@H](O)CC[C@@]4(O)[C@@H](C2)N(CC2CC2)CC[C@]314 (stereo not given in full),inactive
5,O=C(CCC(=O)N1C[C@H]2C[C@@H](C1)c1cccc(=O)n1C2)NCc1ccccc1C(F)(F)F,inactive
6,CCCCCCCCCCCCn1ccc(=N)cc1,20.6 µM (active)
7,Cc1nn(-c2ccccc2)c(C)c1NC(=O)COC(=O)Cc1ccccc1,inactive
8,COc1ccc(NC(=O)c2cn(CCC#N)nc2-c2ccc([N+](=O)[O-])cc2)cc1,inactive
9,CCN(CC)C(=O)Oc1ccc(NC(=O)N2CCOCC2)cc1,inactive
10,O=c1[nH]c(CN2CC=C(c3ccccc3)CC2)nc2scc(-c3cccs3)c12,inactive
11,CCC1(CC(C)c2ccccc2)C(=O)NC(=O)NC1=O (stereo not given),inactive
12,CC1CC=CCC12C(=O)NC(=S)NC2=O (stereo not given),inactive
13,c1cc2c(cc1CCNC1CCCCCC1)OCO2,inactive
14,COc1cccc(C(=O)Nc2ccc(-c3cc(C(F)(F)F)nn3-c3ccccc3)cc2)c1,14.6 µM (active)
15,C[C@]12CC[C@H](O)C[C@H]1CC[C@@H]1C2CC[C@]2(C)[C@@H](C3=CC(=O)OC3)[C@@H](O)C[C@]12O (stereo not given in full),1.84 µM (active)
16,O=C1N=c2ccccc2=C/C1=C\c1c(O)[nH]c(=S)[nH]c1=O,inactive
17,C[C@]12CCC3C(CC[C@H]4[C@H](O)[C@H](O)CC[C@]34C)C1CCC2=O (stereo not given in full),inactive
18,CC(CC(C#N)(c1ccccc1)c1ccccc1)N1CCCCC1 (stereo not given),inactive
19,COC(=O)C1=C(c2ccc3ccccc3c2)C[C@@H]2CC[C@H]1N2C(=O)NCCO,inactive
20,Cc1ccc(C(C)C)c(OCC(=O)N2CCN(CC(=O)N3CCOCC3)CC2)c1,inactive
21,CC1CNCCN1c1ccc(Cl)cc1 (stereo not given),inactive
22,Cc1ccc(NC(=O)CN(C)CC(=O)Nc2cccc(F)c2)cc1[N+](=O)[O-],11.6 µM (active)
23,COc1ccc(C2NCc3ccc4c(c3-n3cccc32)OCO4)cc1OC (stereo not given),inactive

row,SMILES,Potency
1,COc1ccc(-c2nn(CCC#N)cc2C(=O)Nc2ccc(C(C)=O)cc2)cc1,inactive
2,CCC(=O)c1ccc(OCC(=O)N2CCN(CC(=O)Nc3ccc(C)cc3)CC2)cc1,inactive
3,CC12CCC(O)CC1CCC1C2CCC2(C)C(C(=O)CC(O)C(F)(F)F)CCC12 (stereo not given),inactive
4,CCCn1c(C(=O)c2ccccc2OC)nc2ccccc21,inactive
5,CC12CCC3C(CCC4CC(=O)CCC43C)C1CC(=NO)C2=O (stereo not given),inactive
6,CCC(=O)OC(Cc1ccccc1)(c1ccccc1)C(C)CN(C)C (stereo not given),inactive
7,C[C@]12CC[C@H](O)CC1=C([N+](=O)[O-])CC1C2CC[C@@]2(C)C1CC[C@@H]2O (stereo not given in full),inactive
8,COC(=O)C1=C(c2ccc(Cl)c(C(F)(F)F)c2)C[C@@H]2CC[C@H]1N2C(=O)NC(C)C,inactive
9,O=c1[nH]c(=O)n(CCc2ccc(F)cc2)c(O)c1/C=N/N1CCCCC1,inactive
10,CC(C)Oc1cccc(C(=O)C2CCCN(C3CCOCC3)C2)c1 (stereo not given),inactive
11,C=C(C)C1(CCCC)C(=O)NC(=S)NC1=O,inactive
12,CNCC(O)c1cc(F)c(OCc2ccccc2)c(OCc2ccccc2)c1F (stereo not given),inactive
13,O=C1NC(=O)C(Cc2ccccc2)C(=O)N1,inactive
14,COC1C(O)C(C)OC(OC2CCC3(C=O)C(CCC4C3CCC3(C)C(C5=CC(=O)OC5)CCC43O)C2)C1O (stereo not given),0.0231 µM (active)
15,CC1CCCN1CCC(C(N)=O)(c1ccccc1)c1ccccc1 (stereo not given),inactive
16,COC(=O)C1=C(c2ccc(F)cc2F)C[C@@H]2CC[C@H]1N2C(=O)NC1CC1,inactive
17,CC1([N+](=O)[O-])COP(=O)(Nc2ccc(F)cc2)OC1 (stereo not given),inactive
18,CC[C@H]1CN2CCc3cc(OC)c(OC)cc3[C@@H]2C[C@@H]1C[C@H]1NCCc2cc(OC)c(OC)cc21,0.411 µM (active)
19,O=C(O)c1cc[c]([Sb](=[O])([OH])[OH])cc1[N+](=O)[O-],inactive
20,c1ccc(Cc2nn3c(Cn4cnc5ccccc54)nnc3s2)cc1,23.1 µM (active)
21,COC1=CC=C2[C@H]3Cc4ccc(OC)c5c4[C@@]2(CCN3C)C1O5 (stereo not given in full),inactive
22,CCCCC(=O)N/N=C/c1c(O)n(-c2ccccc2)c(=O)[nH]c1=O,inactive
23,CC=C(C)C(=O)OC1CCN2CC=C(COC(=O)C(O)(C(C)OC)C(C)(C)O)C12 (stereo not given),inactive

row,SMILES,Potency
1,COc1ccc2c(c1)[C@]13CCCCC1C(C2)N(C)CC3 (stereo not given in full),inactive
2,Cn1cc(/C=C/c2nc3ccccc3c(=O)n2-c2ccccc2)c2ccccc21,inactive
3,Cc1ccc(Cl)cc1N1CCN(C(=O)C2CCC(CNS(=O)(=O)c3cccs3)CC2)CC1 (stereo not given),10.3 µM (active)
4,CN(C)C(=O)Oc1ccc(NC(=O)N2CCOCC2)cc1,inactive
5,C[C@]12CCC3C(CC[C@H]4[C@H](O)[C@H](O)CC[C@]34C)C1CC[C@@H]2O (stereo not given in full),inactive
6,COC(=O)C1=C(c2c(C)noc2C)C[C@@H]2CC[C@H]1N2C(=O)NCc1ccc2c(c1)OCO2,inactive
7,COCc1cc(OC(=O)N(C)C)nc(-c2ccc(C)c(Cl)c2)n1,inactive
8,Cc1cc(C(=O)OCC(=O)Nc2c(F)cccc2F)c(C)n1C1CC1,inactive
9,Cc1ccc(N(C)C(=O)Oc2cccc3ccc(C)nc23)cc1,inactive
10,COC(=O)C1=C(c2ccccc2)C[C@@H]2CC[C@H]1N2C(=O)NCc1ccco1,inactive
11,CCc1ccc(OCC(=O)N2CCN(CC(=O)Nc3ccccc3Cl)CC2)cc1,inactive
12,C[C@]12CCC3C(CC[C@H]4C[C@@H](O)CC[C@]34C)C1C[C@@H](O)[C@H]2O (stereo not given in full),inactive
13,CCC(=NCCc1ccccc1)c1c(O)n(C2CCCCC2)c(=O)[nH]c1=O,20.6 µM (active)
14,O=C1C=C(NS(=O)(=O)c2ccccc2)C(=O)c2ccccc21,23.1 µM (active)
15,NS(=O)(=O)c1ccc(CCNC(=O)c2ccc(Cl)c(S(=O)(=O)N3CCCCCC3)c2)cc1,10.3 µM (active)
16,CN1CCc2cc3c(cc2[C@H]1[C@@H]1OC(=O)c2c1ccc1c2OCO1)OCO3,inactive
17,COC(=O)C1=C(c2cc3ccccc3s2)C[C@@H]2CC[C@H]1N2C(=O)NC(C)C,inactive
18,COC1=C[C@@H]2[C@@H]3Cc4ccc(OC)c(O)c4[C@]2(CCN3C)CC1=O,inactive
19,COC(=O)C1=C(c2ccc(F)cc2OCc2ccccc2)C[C@@H]2CC[C@H]1N2C(=O)NCc1ccc(Cl)cc1,23.1 µM (active)
20,CC[C@H]1CC2CN3CCc4c([nH]c5ccccc45)C(C(=O)OC)(C2)C13 (stereo not given in full),inactive
21,CCCCC(=O)N/N=C/c1c(O)n(CCC2=CCCCC2)c(=O)[nH]c1=O,18.4 µM (active)
